Assay results as given in PubChem BioAssay AID743279 (National Center for Advancing Translational Sciences (NCATS), 2014).
Screen size: about 360,000 compounds; about 17,000 (4.7%) were called active. Inconclusive results (about 5%) are left out. Cut-off read from the data, not from the text of the source: active = activity change below about -50%; inconclusive = mostly about -30% to -49%; inactive = weaker than that. This excerpt belongs to a sample that is enriched for actives.

Experiment: qHTS for Inhibitors of Inflammasome Signaling: IL-1-beta AlphaLISA Primary Screen
Conditions: THP-1 LPS/ATP IL-1B secretion, 16 h; at 57.5 µM, active compounds read low
How it was run: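 THP-1 cells pretreated 1 hr with compounds (up to 57.5 uM final), then stimulated with LPS (250 ng/mL final) plus ATP (1.25 mM final); secreted IL-1B measured by AlphaLISA after 16 hr, decreased signal indicating inhibition.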
% is set by controls: 0 for no effect and ±100 for the full control effect.

SMILES	activity change
O=C(OCc1cn([C@H]2C[C@H](c3ccccc3)N(C(=O)c3cccs3)C[C@@H]2O)nn1)c1ccccc1	9.57% (inactive)
Cc1nc(SCc2ccc(F)cc2)c([N+](=O)[O-])[nH]1	15.4% (inactive)
COCCCn1c(C(=O)NC2CCCCC2)cc2c(=O)n3cccc(C)c3nc21	-7.13% (inactive)
COc1cc(CN2CCCN(C)CC2)c([N+](=O)[O-])cc1OC	26.5% (inactive)
CSCCC(NC(=O)c1ccccc1)C(=O)N1CCCCCCC1 (configuration not stated)	-20.8% (inactive)
C[C@H]1CN([C@@H](C)CO)S(=O)(=O)c2ccc(-c3cccc(F)c3)cc2O[C@@H]1CN(C)C	-2.69% (inactive)
CCN1/C(=C/C(=S)Nc2ccccc2)Sc2ccccc21	-101% (active)
CNC(=O)c1ccc(CN(C)C(=O)c2cc(C3CC3)nc3c2cnn3C(C)C)cc1	-23.4% (inactive)
O=C1NC[C@H](CCCCN2C[C@H](Cc3ccc(O)cc3)N(CCc3ccccc3)C(=O)C2=O)N(CCc2ccccc2)C1=O	4.59% (inactive)
CCC(=O)Nc1nc2ccccc2n1Cc1ccccc1C	-56% (active)
CCn1c(/C=C/c2ccc([N+](=O)[O-])o2)nc2ccccc2c1=O	-95.2% (active)
CC(C)CCN1C(=O)c2ccc(C(=O)Nc3cccc(S(N)(=O)=O)c3)cc2C1=O	-61% (active)
COc1ccc(CN2C[C@H]3CON(C)[C@H]3C[C@H]2c2ccc(-c3cccc(F)c3)cc2)cc1	11.4% (inactive)
O=C(Nc1cccc(Br)c1)C1CC(=O)N(C2CCCC2)C1 (configuration not stated)	15.6% (inactive)
CCOC(=O)c1c(-c2ccccc2)oc2cc(Br)c(O)c(C=O)c12	-98% (active)
COCCn1cnc2c1c(=O)n(CC(=O)NN)c(=O)n2Cc1ccccc1	0.195% (inactive)
Cc1cccc(NC(=S)NCCN(C2CCCCC2)C2CCCC2)c1	-63.3% (active)
COc1ccc(-n2cc(-c3ccccc3)c3c(=S)nc[nH]c32)cc1	18.8% (inactive)
CC(=O)N1CCN(S(=O)(=O)c2c(F)cc(F)c(Cl)c2F)CC1	-92.4% (active)

SMILES	activity change
COc1ccc(-n2c(Cc3cccn3C)nnc2SCC(=O)Nc2cc(C)cc(C)c2)cc1	-24.7% (inactive)
O=C(CSc1nnc(-c2ccncc2)n1-c1ccc(Cl)cc1)Nc1ccc(C(=O)O)cc1	8.71% (inactive)
NS(=O)(=O)c1ccc2nc(NC(=O)C3=COCCO3)sc2c1	4.02% (inactive)
COc1ccccc1-c1sc2ccccc2c1-c1ccc(Br)nc1	26.6% (inactive)
C[C@@H]1CN([C@H](C)CO)C(=O)CCCn2nncc2CO[C@@H]1CN(C)C(=O)OCc1ccccc1	-18.7% (inactive)
COc1ccc(OC)c(NC(=O)C2CCCN2S(=O)(=O)c2ccc3c(c2)CC(C)N3C(C)=O)c1 (configuration not stated)	11.5% (inactive)
COCCN1CCN(C(=O)c2cc(COc3ccc(F)cc3Cl)on2)CC1	22.2% (inactive)
Cc1ccc([C@H]2N[C@]3(CCCN(Cc4ccccc4)C3=O)[C@H]3C(=O)N(Cc4ccccc4)C(=O)[C@@H]23)cc1	19.2% (inactive)
CCOP(=O)(OCC)C(Cc1ccccc1)N=C(c1ccccc1)c1ccccc1 (configuration not stated)	-2.56% (inactive)
COc1ccc(S(=O)(=O)N2CCC(C(=O)NCCC(=O)NCCc3cccc(F)c3)CC2)cc1	-8.46% (inactive)
O=C(Nc1ccc(-c2csc(Nc3cccc(C(F)(F)F)c3)n2)cc1)c1cccc(C(F)(F)F)c1	11.4% (inactive)
CCOC(=O)C1=C(COC(=O)[C@H](C)NS(=O)(=O)c2ccccc2F)NC(=O)NC1C (some centres not stated)	-51.3% (active)
O=C(NC(Cc1ccccc1)C(=O)N1CCCC(C(F)(F)F)C1)c1ccccc1 (configuration not stated)	1.82% (inactive)
Cc1cc(Br)cn2c(Cc3ccsc3)c(-c3ccc(C#N)cc3)nc12	-10.8% (inactive)
COc1ccc(C(=O)COC(=O)c2ccc3ccccc3n2)cc1	3.46% (inactive)
Cc1cccc(OCC(=O)Nc2ccc(NC(=O)c3ccco3)c(C)c2)c1	-0.614% (inactive)
N#C/C=C\Oc1ccc(Cl)cc1N	-9.78% (inactive)
O=C(NCC(O)c1nc2ccccc2[nH]1)c1ccc(Br)cc1 (configuration not stated)	1.41% (inactive)
CC(=O)NN=C(C)c1ccc(NC(=O)C2CC2)cc1	-22.8% (inactive)

SMILES	activity change
O=C1COc2ccc(S(=O)(=O)Nc3ccc(OC(F)(F)F)cc3)cc2N1	6.28% (inactive)
CO/N=C/c1ccc(N2CCN(C(=O)c3cccc(Cl)c3)CC2)c([N+](=O)[O-])c1	-16.9% (inactive)
Clc1ccc(-c2cc(-c3ccccn3)on2)c(Cl)c1	0% (inactive)
Cc1nnc(NC(=O)CSc2nc(C3CCCCC3)nc3ccccc23)s1	-0.35% (inactive)
CC(C)CNC(=O)C1(C)CCCN1C(=O)CSc1ccccc1 (configuration not stated)	24.3% (inactive)
CC1(Oc2cccc(F)c2)CCN(Cc2ccccc2OC(F)F)C1 (configuration not stated)	29.5% (inactive)
Nc1c(C(=O)c2cccs2)sc2nsc(SCCN3CCCCC3)c12	-95.7% (active)
CC(=O)Nc1cccc(-c2ccnc3c2CC(C)(C(=O)NCc2ccco2)O3)c1 (configuration not stated)	78.5% (inactive)
CCOC(=O)c1c(NC(=O)CCl)sc(C(=O)N(CC)CC)c1C	-99.1% (active)
CC(C)(C)c1ccc(C(=O)NNC(=O)Cc2ccccc2)cc1	0.0784% (inactive)
COc1ccc(-n2nc3c(N4CCC(C(=O)NCc5ccccc5)CC4)nnc(C)c3c2C)cc1	-9.21% (inactive)
COc1ccc2oc(=O)c(C(=O)N3CCCc4ccccc43)cc2c1	-74% (active)
O=C(CCNC(=O)c1ccc(Cl)cc1)NC1CCCc2ccccc21 (configuration not stated)	1.14% (inactive)
COc1ccc(CNC(=O)C2CCN(S(C)(=O)=O)CC2)cc1	14.1% (inactive)
O=C(c1ccc(Oc2ccc(Cl)cc2)c([N+](=O)[O-])c1)N1CCCC1	-22.3% (inactive)
C/C(=N\Nc1nc2ccccc2[nH]1)c1cccs1	-66.3% (active)
CC(C)(C(=O)N1CCC1(C)C(=O)NS(=O)(=O)c1ccc(Br)cc1)c1ccccc1 (configuration not stated)	17% (inactive)
CCCCN1CC(C)(C)[C@H](CC(=O)Nc2ccc(Br)cc2)C1=O	-25.6% (inactive)
O=C(NCc1ccc(F)cc1)c1cc(C2CCCCN2C(=O)c2cccs2)on1 (configuration not stated)	-12.4% (inactive)
